# Measurements reported in PubChem BioAssay AID588453 (National Center for Advancing Translational Sciences (NCATS), 2011).
# Among all 390,000 compounds or so, about 4,000 (1%) were called active. Another 4% or so got no clear call; they are omitted. Calls come from the whole dose curve; as a rule, active = well fitted inhibition curve with a large enough effect; inconclusive = small, poorly fitted or top-dose-only effect; inactive = no such curve, though single readings can be large or run the other way. The list comes from a sample in which actives are over-represented; it also holds similar structures and randomly drawn compounds. Where a call stands in place of a potency, no number is given.
# Target: Thioredoxin reductase 1, cytoplasmic (Rattus norvegicus) (UniProt O89049)
# Assay: qHTS Assay for Inhibitors of Mammalian Selenoprotein Thioredoxin Reductase 1 (TrxR1): qHTS; note: nearly all actives have a fitted effect of over 65% in size
# Conditions: recombinant rTrxR1, NADPH fluorescence consumption, selenite substrate; series mostly up to 114 µM
# How it was run: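 Rat TrxR1 (90 nM in the dispensed reagent) was pre-reduced with 400 uM NADPH for 5 min at room temperature, then incubated with compound for 15 min. After 400 uM selenite was added, NADPH fluorescence (Ex 340/Em 450 nm) was followed for 8 min.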
# Potency is the fitted concentration of half-maximal effect.
# Chain of Thioredoxin reductase 1, cytoplasmic (Rattus norvegicus) (O89049 whole entry, looked up): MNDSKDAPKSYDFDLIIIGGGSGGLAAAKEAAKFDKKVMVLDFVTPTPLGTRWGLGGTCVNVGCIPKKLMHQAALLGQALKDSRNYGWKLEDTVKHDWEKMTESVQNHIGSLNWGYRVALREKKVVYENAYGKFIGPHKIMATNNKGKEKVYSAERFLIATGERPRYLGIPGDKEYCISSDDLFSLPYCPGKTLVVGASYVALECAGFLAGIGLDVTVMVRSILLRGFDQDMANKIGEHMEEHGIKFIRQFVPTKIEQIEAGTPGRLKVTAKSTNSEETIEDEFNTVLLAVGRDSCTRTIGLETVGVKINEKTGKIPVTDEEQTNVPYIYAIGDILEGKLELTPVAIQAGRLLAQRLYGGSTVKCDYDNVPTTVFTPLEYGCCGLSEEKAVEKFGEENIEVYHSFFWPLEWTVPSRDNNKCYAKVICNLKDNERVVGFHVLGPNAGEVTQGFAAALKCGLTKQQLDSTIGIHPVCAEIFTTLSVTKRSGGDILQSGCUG
row,SMILES,Potency
1,O=C(NCCS(=O)(=O)N1CCN(c2ccc(F)cc2)CC1)c1ccccc1Br,inactive
2,CN(C)C1=C2C=CC=CC2/C(=C2/C=Cc3ccccc32)C=C1 (configuration not stated),inactive
3,CC1CCN(C(=O)Cn2c(=O)n(-c3ccc(Cl)cc3)c(=O)c3c4c(sc32)CCC4)CC1,inactive
4,O=C(CCc1nc(CN2CCN(S(=O)(=O)c3ccc(Br)cc3)CC2)no1)N1CCCCC1,inactive
5,Cc1nc2ccc(S(=O)(=O)N(CC(=O)Nc3ccc(F)cc3)Cc3ccccc3)cc2s1,inactive
6,CCn1c(SC)nc(O)c(C(c2ccc(OC)c(O)c2)c2c(O)nc(SC)n(CC)c2=O)c1=O,50.1 µM (active)
7,COc1ccc(/C=C/c2ccccn2)cc1OC,inactive
8,COc1ccc(CCNC(=O)c2nn(C)c3c2CSc2ccccc2-3)cc1OC,inactive
9,Cc1cc(N2CCN(c3cccc(C(F)(F)F)c3)CC2)n2nc(-c3ccccc3)nc2n1,inactive
10,O=C(NC(=S)NC1CCSC1=O)c1ccccc1F (configuration not stated),inactive
11,COc1ccccc1CN1CCNC(=O)C1CC(=O)N(C)CC1CCOCC1 (configuration not stated),inactive
12,CCOc1ccc(N(Cc2ccccc2)C(=O)c2nc(SCC)ncc2Cl)cc1,inactive
13,COc1ccc(-c2ccc(OC)c(C3C4C=CCC(C)C4C(=O)N3Cc3ccccc3)c2)cc1C (configuration not stated),inactive
14,NS(=O)(=O)c1ccc(NC(=O)C(=O)Nc2ccc3nc4n(c(=O)c3c2)CCCCC4)cc1,inactive
15,Cc1ccc(NC(=O)c2nc(S(=O)(=O)Cc3cccc(C)c3)ncc2Cl)cc1,1.78 µM (active)
16,COc1ccc(CCNc2nc(-c3ccc(F)cc3)cc(C(F)(F)F)n2)cc1OC,inactive
17,COc1ccc2cc(-c3[nH]ncc3CNCCn3nc(C)cc3C)ccc2c1,inactive
18,COc1ccc(C=C(C#N)C#N)c(CSc2ccccn2)c1,11.2 µM (active)
19,CCCCNc1ccc(-c2nc(-c3ccncc3)no2)cc1[N+](=O)[O-],inactive
20,CNC(=O)NC(=O)CSc1nnc(-c2ccc(F)cc2)n1CC1CCCO1 (configuration not stated),inactive
21,CC(Nc1ccc(-c2nc(-c3ccco3)no2)cc1[N+](=O)[O-])c1ccccc1 (configuration not stated),44.7 µM (active)
22,COC(=O)c1ccc(NC(=O)CSc2n[nH]c(-c3ccccc3)n2)cc1,inactive
23,O=C(O)C1=C/C(=C/C=[N+]2c3cc(O)c(O[C@H]4OC(CO)[C@@H](O)[C@@H](O)[C@@H]4O)cc3C[C@@H]2C(=O)[O-])C[C@H](C(=O)O)N1 (some centres not stated),inactive
24,Cc1cccc(-n2ccnc2SCC(=O)Nc2cc(C(F)(F)F)ccc2Cl)c1,inactive
25,Cc1ccc(C)c(NC(=O)Cn2ccn(-c3ccc(F)cc3)c(=O)c2=O)c1,inactive
26,Cc1ccc(C)n1-c1ccncc1,inactive
27,COc1ccc(N2CCN(C(=O)CSCc3nc(-c4ccccc4Cl)oc3C)CC2)cc1,inactive
